Experimental data from PubChem BioAssay (NCI).
The panel holds about 83,000 compounds, 20% with a hit somewhere; the sample as a whole holds those more often.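 The test compound was applied at a single concentration to cells in 96-well plates for 48 hours, and percent growth was recorded.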 Unmarked numbers belong to inactive results. Calls of active or inactive are those of the source. The calls were made as follows: active = growth percent below 10; inactive = the rest.

Legend:
Experiment in all cases: NCI-60 one-dose screen, 48 h (100 = growth as untreated, 0 = no growth, -100 = all killed)
Conditions in all cases: 10 µM unless noted
[1] = system: DU-145 prostate
[2] = system: K-562 leukemia
[3] = system: MALME-3M melanoma
[4] = system: MDA-MB-231 breast
[5] = system: RXF 393 renal
[6] = system: SF-268 CNS
[7] = system: SF-295 CNS
[8] = system: SF-539 CNS
[9] = system: UACC-257 melanoma
[10] = system: M14 melanoma
[11] = system: HCT-15 colon
[12] = system: HT29 colon
[13] = system: SNB-19 CNS
[14] = system: U251 CNS
[15] = system: PC-3 prostate
[16] = system: SK-MEL-5 melanoma
[17] = system: UACC-62 melanoma
[18] = system: LOX IMVI melanoma
[19] = system: SK-MEL-28 melanoma

Compound `CCOC(=O)/C(C#N)=C1/C(=O)Nc2ccccc21` has a growth [1] of 123%, a growth [2] of 132% and a growth [3] of 108%. It also gave a growth [4] of 116%, a growth [5] of 117% and a growth [6] of 122%. The growth [7] was 113%, the growth [8] was 99.7% and the growth [9] was 123%. It also gave a growth [10] of 94.6%, a growth [11] of 106% and a growth [12] of 112%. For the same compound, the growth [13] was 104%, the growth [14] was 113% and the growth [15] was 94.2%. For the same compound, the growth [16] was 115%, the growth [17] was 103% and the growth [18] was 99%. The growth [19] was 115%.
Work on `O=C(Nc1ccncc1)C(=O)c1cn(S(=O)(=O)c2ccc(Cl)cc2)c2ccccc12` yielded a growth [1] of 27.7%, a growth [2] of 22.2% and a growth [3] of 31.7%. It also gave a growth [4] of 45.7%, a growth [5] of 25% and a growth [6] of 41.8%. The growth [7] was 13.1%, the growth [8] was 9.27% (active) and the growth [9] was 75.9%. The growth [10] was 17.7%, the growth [11] was 26.6% and the growth [12] was 2.91% (active). For the same compound, the growth [13] was 44.7%, the growth [14] was 31.3% and the growth [15] was 41.7%. It also gave a growth [16] of 17.1%, a growth [17] of 30.7% and a growth [18] of 42.8%. The growth [19] was 46.4%.
`COc1ccc(C2=C(c3cc(OC)c(OC)c(OC)c3)C(=O)CC2)cc1` was tested, and the growth [1] was -19.3% (active), the growth [2] was 20.5% and the growth [3] was 35.3%. For the same compound, the growth [4] was 17.2%, the growth [5] was 1.23% (active) and the growth [6] was 33%. The growth [7] was 9.47% (active), the growth [8] was 0.222% (active) and the growth [9] was 65.4%. For the same compound, the growth [10] was 2.99% (active), the growth [11] was 24.2% and the growth [12] was -5.43% (active). It also gave a growth [13] of 35.1%, a growth [14] of 21.7% and a growth [15] of 38.3%. For the same compound, the growth [16] was -33.6% (active), the growth [17] was 32.7% and the growth [18] was 19.6%. For the same compound, the growth [19] was 47.7%.
In the case of `Cc1ccc(/C=C2\CN(C(=O)CCN3CCC(=NO)CC3)C/C(=C\c3ccc(C)cc3)C2=O)cc1`, the growth [1] is reported as 21.6%, the growth [2] is reported as 4.38% (active) and the growth [3] is reported as -27.6% (active). For the same compound, the growth [4] was -13.8% (active), the growth [5] was -77.7% (active) and the growth [6] was 12.9%. The growth [7] was -1.83% (active), the growth [8] was -18% (active) and the growth [9] was 44.9%. The growth [10] was 5.63% (active), the growth [11] was -27.9% (active) and the growth [12] was -42.8% (active). The growth [13] was 7.61% (active), the growth [14] was -49.6% (active) and the growth [15] was 11.7%. The growth [16] was -23.6% (active), the growth [17] was -50.8% (active) and the growth [18] was -89.7% (active). For the same compound, the growth [19] was -17.5% (active).
Compound `CC1CN(c2oc(-c3ccccc3)nc2C#N)CC(C)O1` (centres undefined) has a growth [1] of 99.7%, a growth [2] of 97.6% and a growth [3] of 102%. It also gave a growth [4] of 101%, a growth [5] of 104% and a growth [6] of 98.2%. It also gave a growth [7] of 99.1%, a growth [8] of 98.6% and a growth [9] of 103%. It also gave a growth [10] of 99.3%, a growth [11] of 103% and a growth [12] of 106%. It also gave a growth [13] of 100%, a growth [14] of 103% and a growth [15] of 102%. It also gave a growth [16] of 93.1%, a growth [17] of 97% and a growth [19] of 104%.
`CCCCCCCCN(CCCCCCCC)CCCCCCNc1cc(OC)cc2cccnc12` was tested, and the growth [1] was 27.4%, the growth [2] was 80.1% and the growth [3] was 61.7%. It also gave a growth [4] of 52%, a growth [5] of 108% and a growth [6] of 83.4%. It also gave a growth [7] of 109%, a growth [8] of 111% and a growth [9] of 18.2%. The growth [10] was -1.6% (active), the growth [11] was 109% and the growth [12] was 28.1%. For the same compound, the growth [13] was 94.1%, the growth [14] was 84.9% and the growth [15] was 67.2%. For the same compound, the growth [16] was 103%, the growth [17] was 110% and the growth [18] was 32.3%. It also gave a growth [19] of 106%.
`COc1ccc(Nc2ncccc2C(=O)NCc2cn(Cc3cccc(Oc4ccccc4)c3)nn2)c(OC)c1` was tested, and the growth [1] was 4.02% (active), the growth [2] was 21.3% and the growth [3] was 46.4%. For the same compound, the growth [4] was 23.9%, the growth [5] was 6.03% (active) and the growth [6] was 36.6%. The growth [7] was 7.69% (active), the growth [8] was 5.94% (active) and the growth [9] was 85.5%. The growth [10] was 14.2%, the growth [11] was 26.1% and the growth [12] was 3.15% (active). The growth [13] was 44.5%, the growth [14] was 30.2% and the growth [15] was 43.9%. It also gave a growth [16] of 23%, a growth [17] of 33.9% and a growth [18] of 48.4%. The growth [19] was 61.8%.
`COc1ccc(Nc2ncccc2C(=O)NCc2cn(Cc3cccc(Oc4ccccc4)c3)nn2)cc1` gave a growth [1] of 46.1%, a growth [2] of 33.6% and a growth [3] of 41.4%. The growth [4] was 52%, the growth [5] was 46% and the growth [6] was 50%. The growth [7] was 33.7%, the growth [8] was 33.6% and the growth [9] was 88.8%. It also gave a growth [10] of 38.7%, a growth [11] of 32.2% and a growth [12] of 12.6%. For the same compound, the growth [13] was 61.2%, the growth [14] was 46.2% and the growth [15] was 54.7%. It also gave a growth [16] of 16.3%, a growth [17] of 35.3% and a growth [18] of 47.7%. For the same compound, the growth [19] was 63.3%.
For `Clc1cc(Cl)cc(-c2ccc(-c3ccc(/C=N/NC4=NCCN4)cc3)s2)c1`, the growth [1] was 23.4%, the growth [2] was -1.14% (active) and the growth [3] was 98.3%. The growth [4] was 61.5%, the growth [5] was 60.6% and the growth [6] was 76.2%. It also gave a growth [7] of 93.7%, a growth [8] of 84% and a growth [9] of 103%. The growth [10] was 94.4%, the growth [11] was -62.4% (active) and the growth [12] was 0.288% (active). For the same compound, the growth [13] was 53.2%, the growth [14] was -79% (active) and the growth [15] was 35.1%. It also gave a growth [16] of 88.1%, a growth [17] of 68.1% and a growth [19] of 97.3%.
`Cc1ccc(S(=O)(=O)NCCCNc2cc(-c3cn(C(C)(C)C)nc3-c3cccc(O)c3)ccn2)cc1` gave a growth [1] of 76.1%, a growth [2] of 11.8% and a growth [3] of 61.9%. The growth [4] was 62.5%, the growth [5] was 60.2% and the growth [6] was 54.8%. It also gave a growth [7] of 51.7%, a growth [8] of 49.7% and a growth [9] of 72%. For the same compound, the growth [10] was 56.8%, the growth [11] was 16.5% and the growth [12] was 12.8%. It also gave a growth [13] of 80%, a growth [14] of 58.1% and a growth [15] of 39.6%. It also gave a growth [16] of 42.8%, a growth [17] of 66.8% and a growth [18] of 13.5%. The growth [19] was 60.6%.
With `Cc1cc(N)n(S(=O)(=O)c2oc(-c3ccccc3)nc2C#N)n1` the growth [1] was 103%, the growth [2] was 7.1% (active) and the growth [3] was -49% (active). The growth [4] was 94.1%, the growth [5] was 92.3% and the growth [6] was 103%. The growth [7] was 101%, the growth [8] was 108% and the growth [9] was 101%. The growth [10] was 84.5%, the growth [11] was 61.8% and the growth [12] was 90.4%. The growth [13] was 93.1%, the growth [14] was 86.7% and the growth [15] was 100%. It also gave a growth [16] of 100%, a growth [17] of 90.8% and a growth [18] of 68.2%. It also gave a growth [19] of 106%.
With `ClC(Cl)c1nc(-c2cccnc2)n2nc(-c3ccccc3)cc2n1` the growth [1] was -21.7% (active), the growth [2] was 6.07% (active) and the growth [3] was -4.43% (active). For the same compound, the growth [4] was 17.3%, the growth [5] was -51% (active) and the growth [6] was 23%. For the same compound, the growth [7] was 0.57% (active), the growth [8] was 60.8% and the growth [9] was 96.4%. The growth [10] was 71%, the growth [11] was -21.3% (active) and the growth [12] was -12.7% (active). The growth [13] was 25.7%, the growth [14] was -32.7% (active) and the growth [15] was 24.4%. The growth [16] was 36%, the growth [17] was 47.5% and the growth [19] was 73.4%.
Work on `CCOC(=O)CC(=O)OC` yielded a growth [1] of 118%, a growth [2] of 103% and a growth [3] of 114%. For the same compound, the growth [4] was 121%, the growth [5] was 114% and the growth [6] was 111%. The growth [7] was 110%, the growth [8] was 95.7% and the growth [9] was 96.9%. It also gave a growth [10] of 96.1%, a growth [11] of 102% and a growth [12] of 96.5%. It also gave a growth [13] of 96.3%, a growth [14] of 101% and a growth [15] of 95.3%. For the same compound, the growth [16] was 100%, the growth [17] was 104% and the growth [18] was 100%. The growth [19] was 104%.
With `Cc1nc2ncccc2nc1Nc1ccc(S(=O)(=O)Nc2ccccn2)cc1` the growth [1] was 105%, the growth [2] was 106% and the growth [3] was 107%. It also gave a growth [4] of 89.1%, a growth [5] of 109% and a growth [6] of 98.4%. It also gave a growth [7] of 104%, a growth [8] of 97.5% and a growth [9] of 107%. It also gave a growth [10] of 97.5%, a growth [11] of 123% and a growth [12] of 121%. It also gave a growth [13] of 88.5%, a growth [14] of 94.4% and a growth [15] of 88.1%. For the same compound, the growth [16] was 99%, the growth [17] was 89.4% and the growth [18] was 85.1%. It also gave a growth [19] of 101%.
For `NC(N)=N/N=C/c1ccc(-c2ccc(-c3cc(Cl)cc(Cl)c3)s2)cc1`, the growth [1] was -45.9% (active), the growth [2] was -25.2% (active) and the growth [3] was 100%. The growth [4] was -30.4% (active), the growth [5] was 27.4% and the growth [6] was 73.5%. The growth [7] was 75.9%, the growth [8] was -3.6% (active) and the growth [9] was 106%. The growth [10] was 93.9%, the growth [11] was -74.5% (active) and the growth [12] was -74.9% (active). The growth [13] was 40%, the growth [14] was -84.1% (active) and the growth [15] was -38.5% (active). For the same compound, the growth [16] was 86.9%, the growth [17] was 48.2% and the growth [19] was 96.5%.
`CCOC(=O)c1ccc2c(c1)nc(-c1ccc(OCc3ccccc3)c(OC)c1)n2-c1cc(C(C)(C)C)[nH]n1` gave a growth [1] of 89.9%, a growth [2] of 55.4% and a growth [3] of 99.2%. It also gave a growth [4] of 109%, a growth [5] of 83.6% and a growth [6] of 88.1%. For the same compound, the growth [7] was 35.8%, the growth [8] was 88.2% and the growth [9] was 101%. It also gave a growth [10] of 95.4%, a growth [11] of 59.4% and a growth [12] of 71.7%. It also gave a growth [13] of 105%, a growth [14] of 91.9% and a growth [15] of 55.5%. The growth [16] was 65.3%, the growth [17] was 84.3% and the growth [19] was 107%.
